We go through 27 compounds from PubChem BioAssay.

The structures appear in SMILES notation. Unmarked numbers belong to inactive results. Calls of active or inactive are those of the source. Unless noted, no stated cut-off is given here; in the data, active means inhibition above about 33%; inactive means the rest.

Test [1] is described as follows: StAR promoter reporter inhibitors, counter-screen for LRH-1 inverse agonist project, cell-based, luminescence, high throughput (AID 651611; in the data active means inhibition above about 28%). To be noted: StAR promoter luciferase reporter counterscreen, at 3.6 µM, hits give high values.
The target of test [2] is Nuclear receptor subfamily 5 group A member 2 (Homo sapiens) (UniProt O00482). Description: NR5A2 activity suppression in reporter cells – cell-based, luminescence, confirmation (AID 651613; in the data active means inhibition above about 42%;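 further: HEK293T cells co-transfected with LRH-1 and StAR promoter luciferase reporter; 0% = vehicle wells and 100% = parental cells lacking receptor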). To be noted: cell-based LRH-1 luciferase reporter, inverse agonism; at 3.6 µM; hits give high values.
Nuclear receptor subfamily 5 group A member 2 (Homo sapiens), sequence (O00482 whole entry, looked up): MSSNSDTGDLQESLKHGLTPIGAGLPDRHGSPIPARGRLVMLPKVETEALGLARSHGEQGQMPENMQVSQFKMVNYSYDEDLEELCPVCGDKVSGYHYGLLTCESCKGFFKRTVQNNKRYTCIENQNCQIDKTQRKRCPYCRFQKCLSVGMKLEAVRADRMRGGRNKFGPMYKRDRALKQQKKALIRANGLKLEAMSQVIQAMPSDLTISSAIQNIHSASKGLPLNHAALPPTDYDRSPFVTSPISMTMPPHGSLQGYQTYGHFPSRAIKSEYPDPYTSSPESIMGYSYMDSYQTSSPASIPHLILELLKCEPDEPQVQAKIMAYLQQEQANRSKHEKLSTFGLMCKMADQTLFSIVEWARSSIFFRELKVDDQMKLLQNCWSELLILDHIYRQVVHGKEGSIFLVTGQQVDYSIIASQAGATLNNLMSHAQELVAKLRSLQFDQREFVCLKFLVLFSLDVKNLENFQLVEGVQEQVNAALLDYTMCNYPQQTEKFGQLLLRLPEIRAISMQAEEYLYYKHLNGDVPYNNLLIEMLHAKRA
Test [3] concerns the target Steroidogenic factor 1 (Homo sapiens) (UniProt Q13285). Kind of test: inverse agonism at SF1 nuclear receptor – cell-based, luminescence, high throughput, counter-screen for LRH-1 inverse agonist project (AID 651614; in the data active means inhibition above about 44%;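 further: cells cotransfected with StAR promoter reporter and SF1 expression vector; 0% = vehicle on cells with receptor and 100% = vehicle on cells lacking receptor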). To be noted: cell-based SF1 luciferase reporter, at 3.6 µM, hits give high values.
The nature of test [4]: compounds suppressing VP16-driven luciferase signal – cell-based, luminescence, high throughput, counter-screen for LRH-1 inverse agonist project (AID 651615). The following applies: Gal4-VP16 luciferase reporter cells, at 3.6 µM, hits give high values.

Steroidogenic factor 1 (Homo sapiens), sequence (Q13285 whole entry, looked up, the tested form may be a part): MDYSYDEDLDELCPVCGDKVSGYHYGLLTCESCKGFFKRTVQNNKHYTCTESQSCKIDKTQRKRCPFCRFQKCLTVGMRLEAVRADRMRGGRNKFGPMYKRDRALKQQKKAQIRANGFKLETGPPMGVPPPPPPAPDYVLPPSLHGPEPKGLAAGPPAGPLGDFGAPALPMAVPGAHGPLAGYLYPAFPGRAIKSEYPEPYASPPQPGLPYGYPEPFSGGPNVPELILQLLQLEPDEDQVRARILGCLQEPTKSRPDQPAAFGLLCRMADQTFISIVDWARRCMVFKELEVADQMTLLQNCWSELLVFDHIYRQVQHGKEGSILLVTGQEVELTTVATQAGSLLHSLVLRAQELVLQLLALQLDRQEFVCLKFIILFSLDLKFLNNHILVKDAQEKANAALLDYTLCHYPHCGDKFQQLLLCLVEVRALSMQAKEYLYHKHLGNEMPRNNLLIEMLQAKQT

Take `CCN(CC)C1Oc2cc3c(cc2C(c2cccc(OC)c2O)C1C)OCO3` (stereo not drawn): the inhibition is 23.9% in test [1], 53.1% (active) in test [2], 72% (active) in test [3] and 15.5% in test [4].
The like results for `O=C(CSc1nnc(Cc2cccs2)n1Cc1ccco1)Nc1ccc(Cl)cc1Cl` were, in that order, 9.49%, 51.8% (active), 47.5% (active) and 19.1%.
Consider `CC(C)NC(=O)N1Cc2cc(C(=O)NC3CCCC3)nc(-c3cccc(-c4cccnc4)c3)c2[C@@H]1CCO`, for which the inhibition in test [1] was 24.3%; in test [2], 45.1% (active); in test [3] it was 42.1%; in test [4] it was 5.54%.
Take `N#Cc1c2c(c(NCCOCCO)n3c1nc1ccccc13)CCCC2`: the inhibition in test [1] is 4.14%; in test [2], 40.5%; in test [3] it was 31.7%; in test [4], -0.15%.
Take `COc1cc(C(=O)Nc2ccccc2C(=O)Nc2ccccn2)cc(OC)c1OC`: the inhibition was 61.2% (active) in test [1], 45.9% (active) in test [2], 62.1% (active) in test [3] and -2.31% in test [4].
The like results for `COc1ccc(NC(=O)CSc2ncnc3c2cnn3Cc2ccccc2)cc1` were, in that order, 16.1%, 49.6% (active), 62.2% (active) and 2.38%.
For the compound `CC(=O)Nc1ccc(NC(=O)CSc2ccc(-c3ccco3)nn2)cc1`, the inhibition in test [1] is 16.1%; in test [2], 49.4% (active); in test [3], 44.7% (active); in test [4], -18.3%.
As for `Cc1ccc(-c2nn3c(C)nnc3s2)cc1NC(=O)c1ccco1`, the inhibition in test [1] is 7.12%; in test [2], 63.2% (active); in test [3], 60.7% (active); in test [4] it was -12.3%.
For `COCc1cccc(-c2csc(C(C)(O)c3cccc(OC)c3)n2)c1` (stereo not drawn), the inhibition in test [1] is -0.93%; in test [2] it was 45.2% (active); in test [3], 29.1%; in test [4], 11.7%.
The corresponding values for `O=c1c2ccccc2c(C=Nc2ccccc2O)c(O)n1-c1nccs1` are 5.33%, 46.1% (active), 35.1% and -7.97%.
For `COc1ccc(CCNC(=O)CN2C(=O)NC3(CCCCC3)C2=O)cc1`, the inhibition is 11% in test [1], 53.9% (active) in test [2], 54% (active) in test [3] and -6.08% in test [4].
Consider `O=C(COc1ccc(C(=O)c2ccccc2)cc1)NCc1ccc(F)cc1`, for which the inhibition is 19.9% in test [1], 28.7% in test [2], 37.9% in test [3] and 30.4% in test [4].
With `O=[N+]([O-])c1ccc(-n2cnc3ccccc32)c([N+](=O)[O-])c1`, the inhibition in test [1] is 17.6%; in test [2], 54.7% (active); in test [3] it was 62.1% (active); in test [4], 9.79%.
The corresponding values for `COc1ccc(CCNC(=O)CN2C(=O)C3(OCCCO3)c3ccccc32)cc1OC` are 11.2%, 45.7% (active), 52.5% (active) and -9.46%.
The corresponding values for `OCCCNc1ncnc2oc(-c3ccccc3)c(-c3ccccc3)c12` are 9.63%, 35.1%, 27.6% and 13.3%.
With `O=C(COC(=O)Cn1[nH]c(=O)c2ccccc2c1=O)NNC(=O)c1ccc(Br)cc1`, the inhibition in test [1] is 27.8% (active); in test [2], 32.1%; in test [3], 35.8%; in test [4], -7.59%.
The corresponding values for `COc1ccc(OCc2nnc3n2N=C(c2ccc(C)cc2)CS3)cc1` are -0.29%, 26.3%, 28.9% and -1.91%.
The corresponding values for `COc1ccc(C2=Nn3c(nnc3-c3ccccc3OC)SC2)cc1OC` are 52.6% (active), 58.7% (active), 64% (active) and 11.1%.
For `Cn1c(CN2CCN(c3ccc(Cl)cc3)CC2)nc2ccccc21`, the inhibition in test [1] was 5.45%; in test [2], 32.9%; in test [3], 52.9% (active); in test [4], -6.14%.
The like results for `COc1ccc(NC(=O)CSc2nnc(-c3ccccn3)n2N)cc1Cl` were, in that order, 20.3%, 48.5% (active), 49.4% (active) and 2.01%.
With `CC(=O)Nc1ccc(NC(=O)COC(=O)c2ccc([N+](=O)[O-])o2)cc1`, the inhibition in test [1] was 12.7%; in test [2], 60.1% (active); in test [3], 51.9% (active); in test [4] it was -5.51%.
The like results for `CCN1C(=O)c2cccc3c(N)ccc1c23` were, in that order, 33.4% (active), 58.6% (active), 46% (active) and -37.8%.
Take `Cc1c(Cl)cccc1NC(=O)CSc1nnc(C)n1CC1CCCO1` (stereo not drawn): the inhibition in test [1] is -4.11%; in test [2], 38.1%; in test [3], 14.9%; in test [4], -6.95%.
The corresponding values for `CC(C)(Oc1ccc(Cl)cc1)C(=O)OCC(=O)NCCc1ccccc1` are 10.5%, 45.2% (active), 46.8% (active) and 4.06%.
The like results for `Cc1cccc(CSC(Nc2ccc(F)cc2)=C(C#N)C#N)c1` were, in that order, -5.34%, 35%, 29.4% and 17.7%.
For `CC(=O)Nc1cc(-c2ccc(F)cc2)cn2c(-c3ccc(S(C)(=O)=O)cc3)cnc12`, the inhibition in test [1] is 12.6%; in test [2], 51.4% (active); in test [3] it was 48.7% (active); in test [4], -16.1%.
The like results for `COc1ccc(OCCNC(=O)C2(C)CCN2Cc2ccc3ccccc3c2)cc1` (stereo not drawn) were, in that order, 13.6%, 45.2% (active), 43.2% (active) and 1.36%.
